Assay results: PubChem BioAssay (NCI)
This is part of a sample that, as a whole, favours compounds with a hit. Of some 83,000 tested, about 20% had one in any assay.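 Note: values are percent growth. 100 is the growth of untreated cells, values between 100 and 0 indicate rising inhibition; between -100 and 0 indicates cell death.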 The source made the active and inactive calls. How the source made its calls: active means growth percent below 10; inactive means the rest.

Key:
Test in all cases: NCI-60 one-dose screen, 48 h (100 = growth as untreated, 0 = no growth, -100 = all killed)
Conditions in all cases: 10 µM
SR leukemia = system: SR leukemia
RPMI-8226 leukemia = system: RPMI-8226 leukemia
OVCAR-8 ovarian = system: OVCAR-8 ovarian
OVCAR-5 ovarian = system: OVCAR-5 ovarian
OVCAR-4 ovarian = system: OVCAR-4 ovarian
SK-OV-3 ovarian = system: SK-OV-3 ovarian
IGROV1 ovarian = system: IGROV1 ovarian
OVCAR-3 ovarian = system: OVCAR-3 ovarian
HS 578T breast = system: HS 578T breast
NCI/ADR-RES ovarian = system: NCI/ADR-RES ovarian
T-47D breast = system: T-47D breast
BT-549 breast = system: BT-549 breast
MDA-MB-435 melanoma = system: MDA-MB-435 melanoma
SW-620 colon = system: SW-620 colon
MCF7 breast = system: MCF7 breast
HCT-116 colon = system: HCT-116 colon
HCC-2998 colon = system: HCC-2998 colon
KM12 colon = system: KM12 colon

Measured: growth

O=[N+]([O-])c1cccc(/C=N/NC(=S)NC23CC4CC(CC(C4)C2)C3)c1
inactive: SR leukemia 81.4% | RPMI-8226 leukemia 93.1% | OVCAR-8 ovarian 40.6% | OVCAR-5 ovarian 101% | OVCAR-4 ovarian 39.5% | SK-OV-3 ovarian 62.4% | IGROV1 ovarian 76.3% | OVCAR-3 ovarian 85.9% | HS 578T breast 67.5% | NCI/ADR-RES ovarian 67.2% | T-47D breast 88.7% | BT-549 breast 100% | MDA-MB-435 melanoma 84.8% | SW-620 colon 88.5% | MCF7 breast 66.9% | HCT-116 colon 61.1% | HCC-2998 colon 103% | KM12 colon 95.2%

CCOC(=O)c1cc(C(=O)c2cc(OC)c(OC)c(OC)c2)n2ncc3ccccc3c12
active: MDA-MB-435 melanoma 7.14%
inactive: SR leukemia 23.1% | RPMI-8226 leukemia 81.9% | OVCAR-8 ovarian 78.5% | OVCAR-5 ovarian 99.3% | OVCAR-4 ovarian 83.8% | SK-OV-3 ovarian 83.4% | IGROV1 ovarian 75.9% | OVCAR-3 ovarian 47% | HS 578T breast 85.5% | NCI/ADR-RES ovarian 63.6% | T-47D breast 77.1% | BT-549 breast 70.5% | SW-620 colon 35.8% | MCF7 breast 30.4% | HCT-116 colon 50.8% | HCC-2998 colon 93.2% | KM12 colon 39.6%

CCOC(=O)c1cc(C(=O)c2ccc(Cl)cc2)n2ccc(-c3cc[n+](CC(=O)c4ccc(OC)cc4)cc3)cc12
active: SR leukemia -27.2% | SW-620 colon -29.5% | MCF7 breast 1.28% | HCT-116 colon 5.5%
inactive: RPMI-8226 leukemia 23.4% | OVCAR-8 ovarian 76.7% | OVCAR-5 ovarian 112% | OVCAR-4 ovarian 29.7% | SK-OV-3 ovarian 91.1% | IGROV1 ovarian 93.2% | OVCAR-3 ovarian 37.4% | HS 578T breast 83.2% | NCI/ADR-RES ovarian 88.8% | T-47D breast 83.4% | BT-549 breast 82.1% | MDA-MB-435 melanoma 75.5% | HCC-2998 colon 100% | KM12 colon 64.4%

COc1cc(-c2nn(-c3cccc(NC(=O)CCN4CCN(Cc5ccccc5)CC4)c3)cc2-c2ccncc2)ccc1Cl
inactive: OVCAR-8 ovarian 12.7% | OVCAR-5 ovarian 22.9% | OVCAR-4 ovarian 36.2% | SK-OV-3 ovarian 22.3% | IGROV1 ovarian 31.9% | T-47D breast 29.7% | BT-549 breast 42.7%
active: SR leukemia -28.5% | RPMI-8226 leukemia -23.2% | OVCAR-3 ovarian 7.04% | HS 578T breast 2.23% | NCI/ADR-RES ovarian -21.4% | MDA-MB-435 melanoma -38.3% | SW-620 colon 2.77% | MCF7 breast 0.805% | HCT-116 colon 1.3% | HCC-2998 colon -12.8% | KM12 colon 9.7%

COc1ccc(/C=C2\CCCC3C2=Nc2ccccc2NC3c2ccc(OC)cc2)cc1 (stereo not drawn)
inactive: SR leukemia 53.9% | RPMI-8226 leukemia 25.7% | OVCAR-8 ovarian 85.1% | OVCAR-5 ovarian 127% | OVCAR-4 ovarian 77.5% | SK-OV-3 ovarian 89.3% | IGROV1 ovarian 96.6% | OVCAR-3 ovarian 86.8% | HS 578T breast 87.6% | NCI/ADR-RES ovarian 86.2% | T-47D breast 101% | BT-549 breast 79.6% | MDA-MB-435 melanoma 13.8% | SW-620 colon 72.2% | MCF7 breast 56.1% | HCT-116 colon 38.1% | HCC-2998 colon 104% | KM12 colon 27.5%

CCc1ccc(-c2ccc(-n3nc(C)c4c(N)nc(Cc5ccccc5)nc43)cc2)cc1
inactive: SR leukemia 21.2% | RPMI-8226 leukemia 86% | OVCAR-8 ovarian 32.3% | OVCAR-5 ovarian 73.5% | OVCAR-4 ovarian 63.9% | SK-OV-3 ovarian 62.8% | IGROV1 ovarian 68% | OVCAR-3 ovarian 80% | HS 578T breast 57.6% | NCI/ADR-RES ovarian 38.4% | T-47D breast 49.7% | BT-549 breast 72% | MDA-MB-435 melanoma 82.7% | SW-620 colon 77.8% | MCF7 breast 58.1% | HCT-116 colon 59.1% | HCC-2998 colon 23.7% | KM12 colon 53.5%

COc1ccc2cc(-c3nc4ccccc4s3)c(Cl)nc2c1OC
inactive: SR leukemia 87.6% | RPMI-8226 leukemia 101% | OVCAR-8 ovarian 103% | OVCAR-5 ovarian 105% | OVCAR-4 ovarian 94.6% | SK-OV-3 ovarian 93.4% | IGROV1 ovarian 103% | OVCAR-3 ovarian 91.5% | HS 578T breast 89.9% | NCI/ADR-RES ovarian 99.8% | T-47D breast 91.2% | BT-549 breast 114% | MDA-MB-435 melanoma 110% | SW-620 colon 93.8% | MCF7 breast 92.9% | HCT-116 colon 108% | HCC-2998 colon 105% | KM12 colon 101%

COc1cc(C(=O)/C=C/c2c[nH]c3ccccc23)cc(OC)c1OC
active: OVCAR-3 ovarian -8.84% | NCI/ADR-RES ovarian 9.93% | BT-549 breast -9.31% | MDA-MB-435 melanoma 7.59%
inactive: SR leukemia 14.3% | RPMI-8226 leukemia 10.3% | OVCAR-8 ovarian 15.9% | OVCAR-5 ovarian 55.7% | OVCAR-4 ovarian 49.4% | SK-OV-3 ovarian 17.7% | IGROV1 ovarian 27.7% | HS 578T breast 49.9% | T-47D breast 63.2% | SW-620 colon 37.3% | MCF7 breast 12.5% | HCT-116 colon 12.2% | HCC-2998 colon 19.6% | KM12 colon 11.5%

N#CC1=C(N)Oc2cc(N)ccc2C1c1cccnc1 (stereo not drawn)
inactive: SR leukemia 70.6% | RPMI-8226 leukemia 106% | OVCAR-8 ovarian 106% | OVCAR-5 ovarian 103% | OVCAR-4 ovarian 80.3% | SK-OV-3 ovarian 93.7% | IGROV1 ovarian 101% | OVCAR-3 ovarian 96.6% | HS 578T breast 82.4% | NCI/ADR-RES ovarian 96.2% | T-47D breast 94.2% | BT-549 breast 88.4% | MDA-MB-435 melanoma 71.8% | SW-620 colon 90.1% | MCF7 breast 89.4% | HCT-116 colon 88.3% | HCC-2998 colon 82.4% | KM12 colon 89.7%

COc1ccc(NC(=O)C2CC3C=CC2C3)c([N+](=O)[O-])c1 (stereo not drawn)
inactive: SR leukemia 85.4% | RPMI-8226 leukemia 104% | OVCAR-8 ovarian 101% | OVCAR-5 ovarian 96.5% | OVCAR-4 ovarian 92.7% | SK-OV-3 ovarian 102% | IGROV1 ovarian 108% | OVCAR-3 ovarian 99.4% | HS 578T breast 95.4% | NCI/ADR-RES ovarian 97.6% | T-47D breast 98.1% | BT-549 breast 139% | MDA-MB-435 melanoma 102% | SW-620 colon 110% | MCF7 breast 101% | HCT-116 colon 120% | HCC-2998 colon 103% | KM12 colon 105%

COc1cc(-c2nn(-c3cccc(NC(=O)NCCNC(=O)c4ccccc4)c3)cc2-c2ccncc2)ccc1Cl
active: SR leukemia 5.61% | RPMI-8226 leukemia 5.06% | OVCAR-8 ovarian 8.83% | T-47D breast -7.51% | BT-549 breast -7.03% | MDA-MB-435 melanoma 2.69% | MCF7 breast 6.01% | HCT-116 colon 3.85%
inactive: OVCAR-5 ovarian 33% | OVCAR-4 ovarian 26.6% | SK-OV-3 ovarian 33.6% | IGROV1 ovarian 28.1% | OVCAR-3 ovarian 21.1% | HS 578T breast 30.9% | NCI/ADR-RES ovarian 46.1% | SW-620 colon 11.8% | HCC-2998 colon 31.3% | KM12 colon 12.2%

Oc1ccc(/C=N/N=C2c3ccccc3-c3ccccc32)c(O)c1
inactive: SR leukemia 54% | RPMI-8226 leukemia 72.8% | OVCAR-8 ovarian 84.5% | OVCAR-5 ovarian 77.1% | OVCAR-4 ovarian 60.4% | SK-OV-3 ovarian 84.7% | IGROV1 ovarian 71.2% | OVCAR-3 ovarian 83.5% | HS 578T breast 93.7% | NCI/ADR-RES ovarian 72.9% | T-47D breast 42.8% | BT-549 breast 78.4% | MDA-MB-435 melanoma 21.5% | SW-620 colon 75.4% | MCF7 breast 43.3% | HCT-116 colon 66.1% | HCC-2998 colon 80.9% | KM12 colon 52.2%

O=C(CN1CCN(C(=O)c2ccccc2)CC1)Nc1ccccc1SCc1ccccc1
inactive: SR leukemia 71% | RPMI-8226 leukemia 68.3% | OVCAR-8 ovarian 87.3% | OVCAR-5 ovarian 96.4% | OVCAR-4 ovarian 77.2% | SK-OV-3 ovarian 89.5% | IGROV1 ovarian 84.2% | OVCAR-3 ovarian 91.5% | HS 578T breast 83.9% | NCI/ADR-RES ovarian 78.4% | T-47D breast 37.7% | BT-549 breast 68.1% | MDA-MB-435 melanoma 94.3% | SW-620 colon 98.5% | MCF7 breast 86.4% | HCT-116 colon 85.5% | HCC-2998 colon 93.6% | KM12 colon 84.2%

COc1ccc(/C(C#N)=C/c2ccccc2OC)cc1
active: NCI/ADR-RES ovarian -0.0917% | MDA-MB-435 melanoma -19.4%
inactive: SR leukemia 34.7% | RPMI-8226 leukemia 52.3% | OVCAR-8 ovarian 53.5% | OVCAR-5 ovarian 55.5% | OVCAR-4 ovarian 89.9% | SK-OV-3 ovarian 33.2% | IGROV1 ovarian 31.9% | OVCAR-3 ovarian 25.8% | HS 578T breast 47.8% | T-47D breast 26% | BT-549 breast 37.1% | SW-620 colon 22.8% | MCF7 breast 14.8% | HCT-116 colon 18.1% | HCC-2998 colon 50.2% | KM12 colon 32.2%

OCC1OC2C(NC(=S)N2c2ccccc2)C(O)C1O (stereo not drawn)
inactive: SR leukemia 95.6% | RPMI-8226 leukemia 97.1% | OVCAR-8 ovarian 97.2% | OVCAR-5 ovarian 105% | OVCAR-4 ovarian 110% | SK-OV-3 ovarian 105% | IGROV1 ovarian 121% | OVCAR-3 ovarian 102% | HS 578T breast 88% | NCI/ADR-RES ovarian 105% | T-47D breast 108% | BT-549 breast 106% | MDA-MB-435 melanoma 98.3% | SW-620 colon 98.4% | MCF7 breast 103% | HCT-116 colon 111% | HCC-2998 colon 104% | KM12 colon 103%

CCOC(=O)c1cc(C(=O)c2ccc(OC)c(OC)c2)n2c1ccc1ccc3cccnc3c12
inactive: SR leukemia 23.1% | OVCAR-8 ovarian 29% | OVCAR-5 ovarian 79.7% | OVCAR-4 ovarian 59.2% | SK-OV-3 ovarian 17.8% | IGROV1 ovarian 46% | OVCAR-3 ovarian 10.3% | HS 578T breast 25% | NCI/ADR-RES ovarian 21.6% | T-47D breast 47.5% | BT-549 breast 33% | SW-620 colon 12.8% | MCF7 breast 21.8% | HCT-116 colon 27.2% | HCC-2998 colon 65.7% | KM12 colon 28.8%
active: RPMI-8226 leukemia 5.4% | MDA-MB-435 melanoma -25.6%
